Inconclusive results are not listed. For part of these data: Entries with a potency or affinity are not part of this list. The source made the active and inactive calls. Unless noted, how the calls were made is not given here.
Tests used:
[1] = Ebola virus entry assay, green channel fluorescence
[2] = Ebola virus entry assay, reporter ratio channel; AC50: Channel type: primary unless noted; outcome: Channel type: primary unless noted
[3] = Ebola virus entry assay, blue channel (ratio component)
[4] = qHTS assay for measurement of the activity of small molecule inhibitors on Zika virus induced Caspase-3 activity in human iPSC derived neural progenitor cells (hNPCs) (AID 1224857; active means well fitted inhibition curve with a large enough effect; further: nearly all actives have a fitted effect of over 65% in size); settings: hNPCs ZIKV-induced caspase-3/7, Caspase-Glo luminescence, 6 h; series mostly up to 45.7 µM
Procedure, shortened: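 Human iPSC-derived neural progenitor cells pretreated 1 hr with compounds, then infected with Zika virus (2 FFU/cell) for 6 hours at 37 C. Caspase-3/7 measured by Caspase-Glo luminescence; % inhibition calculated from induction scaled to uninfected (0%) and infected (100%) wells.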

Measured: outcome

ClCCN1CCCC1
inactive: all assays above

NC1=NC(=O)C(c2ccccc2)O1 (stereo not given)
inactive: all assays above

CC(C)(C)NCC(O)c1ccccc1Cl (stereo not given)
inactive: all assays above

NNc1ccccc1
inactive: all assays above

CC(Cc1ccccc1)N(C)Cc1ccco1 (stereo not given)
inactive: all assays above

Nc1ccccc1C(=O)O
inactive: all assays above

C[N+]1(C)[C@@H]2CC(OC(=O)[C@H](CO)c3ccccc3)C[C@H]1[C@@H]1O[C@@H]12 (stereo not given in full)
inactive: all assays above

O=c1[nH]oc2c1CCNC2
inactive: all assays above

C=C(C)[C@H]1CN[C@H](C(=O)O)[C@H]1CC(=O)O
inactive: all assays above

Cc1ncsc1CCCl
inactive: all assays above

O=C1OC(CCN2CCCCC2)OC1(c1ccccc1)c1ccccc1 (stereo not given)
inactive: all assays above

C[C@]12Cc3cn[nH]c3C[C@@H]1CC[C@@H]1[C@@H]2CC[C@@]2(C)[C@H]1CC[C@]2(C)O
inactive: all assays above

C[C@]12CC[C@H]3[C@@H](CCC4=CC(=O)CC[C@@H]43)[C@@H]1CC[C@@H]2OC(=O)CCc1ccco1
inactive: all assays above

CC(=O)NC1CCSC1=O (stereo not given)
inactive: all assays above

Oc1ccc(Cl)cc1
inactive: all assays above

— PubChem BioAssay (NCATS)
